Data: PubChem BioAssay AID687001 (Broad Institute, 2013)
Entries with a potency or affinity are not part of this list.

Molecular target: Protein S100-A4 (Homo sapiens) (UniProt P26447)
Assay: human S100A4 peptide interaction inhibition curves – biochemical, fluorescence polarization, cherry-picked hits, dose response (AID 687001);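 note: 0% = DMSO neutral control wells and -100% = TFP positive control wells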
Conditions: FP, S100A4/TAMRA-myosin IIA peptide binding; series mostly up to 11 µM; activity change, negative = inhibition: at the top concentration;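 active = signal-lowering compounds whose fitted half-maximal concentration is at or below twice the top tested dose in every run; inconclusive = runs disagree, flat 30 to 70% inhibition, or poor curve fit; inactive = the rest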

Sequence of Protein S100-A4 (Homo sapiens) (P26447 whole entry, looked up): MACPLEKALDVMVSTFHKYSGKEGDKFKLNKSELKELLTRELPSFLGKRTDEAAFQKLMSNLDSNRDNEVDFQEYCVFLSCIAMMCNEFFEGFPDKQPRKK

Activity change, negative = inhibition, inactive:
C[C@@H]1CN([C@@H](C)CO)C(=O)c2cc(NC(=O)C3CC3)ccc2O[C@@H]1CN(C)Cc1ccc(Cl)c(Cl)c1 -3.49%, C[C@@H](NC(=O)C[C@H]1C=C[C@@H](NC(=O)C2CCC2)[C@H](CO)O1)c1ccccc1 -0.585%, O=C(NCc1ccccc1)c1cc(C2CCCCN2S(=O)(=O)c2ccccc2)on1 (stereo not drawn) -4.47%, CC(C)C[C@H]1CN(CCCC[C@@H]2CNC(=O)C(=O)N2Cc2ccccc2)C(=O)C(=O)N1Cc1ccccc1 -0.618%, COc1ccc(CNC(=O)c2cc(S(=O)(=O)N3CCCCC3)ccc2Cl)cc1OC -1.49%, Nc1nc(SCC(=O)c2ccc(Cl)cc2)c2ncn(C3OC(CO)C(O)C3O)c2n1 (stereo not drawn) -1.28%, COc1ccc(CN2C[C@H](O)COC[C@@H]3O[C@@H](CC(=O)N(C)C)CC[C@H]32)cc1 3.69%, Cc1ccc(NS(=O)(=O)c2ccc(-c3coc(C)n3)cc2)c(C)c1 -1.32%, COc1cc(OC)cc(C(=O)N2CCCc3ccccc32)c1 -4.36%, Cc1cc(-c2nc(C)c(-c3nnc(SCC(=O)Nc4ccc(Cl)cc4)n3C)s2)no1 0.268%, NC(=O)c1ccsc1NC(=O)c1ccco1 16.3%, CC(C)n1nccc1N(Cc1ccc(C#N)cc1)S(=O)(=O)c1ccccc1 -2.67%, C[C@@H]1CN([C@H](C)CO)C(=O)c2c(c3ccccc3n2C)-c2ccccc2CO[C@H]1CN(C)S(=O)(=O)c1ccccc1 8.35%, O=C(Nc1nnc([C@H]2C[C@H](O)[C@@H](CO)O2)s1)c1cccc(Oc2ccccc2)c1 8.33%, Cc1ccc(N(C)S(=O)(=O)c2cccc(C(=O)NCCCN3CCCC3=O)c2)cc1 -2.52%, C[C@@H]1CN([C@H](C)CO)C(=O)CCCn2nncc2CO[C@@H]1CN(C)S(=O)(=O)c1ccc2ccccc2c1 -2.22%, Cc1ccc(OCCOCCn2cnc3ccccc3c2=O)c([N+](=O)[O-])c1 3.84%, COc1cccc(NC(=O)N[C@@H]2C=C[C@@H](CC(=O)NCc3ccncn3)O[C@@H]2CO)c1 0.495%, CCCc1cc(C(=O)Nc2cccc3ccccc23)n(C)n1 -4.12%, Clc1ccc(-c2nc(CSc3ccccn3)cs2)cc1 -0.314%, CCCNC(=O)N1CC(=O)N2[C@H](CO)[C@@H](c3ccc(-c4ccc(F)cc4)cc3)[C@H]2C1 8.48%, Cc1ccc(CCNC(=O)c2ccc(CS(=O)(=O)c3ccccc3C)o2)cc1 1.67%, CCN1C(=O)c2ccccc2S(=O)(=O)c2ccc(C(=O)NCC(OC)OC)cc21 -5.37%, C[C@@H]1CN([C@@H](C)CO)S(=O)(=O)c2ccc(-c3ccccc3)cc2O[C@H]1CN(C)Cc1cccc(F)c1 10.1%, Cc1noc(C)c1NC(=O)N[C@@H]1CC[C@H](CCNC(=O)C2CCOCC2)O[C@@H]1CO -0.084%, O=C(NCC[C@H]1CC[C@@H](NS(=O)(=O)c2ccccc2F)[C@H](CO)O1)c1ccc(F)cc1 7.18%, Cc1cc2cc(CNC(=O)Nc3cccc(Cl)c3)ccc2n1C -16.4%, COc1ccc(/C=C2/CCCc3ccccc3C2=O)cc1 -0.109%, C[C@@H]1CN([C@H](C)CO)C(=O)c2cccc(NC(=O)c3ccncc3)c2O[C@@H]1CN(C)C -1.43% [at 10 µM], COc1ccc(-c2cnc(SCCNC(=O)c3ccc4c(c3)OCO4)[nH]2)cc1 -1.83%, O=C1CC(c2ccccc2)NN1 (stereo not drawn) -3.19%, CCOc1ccccc1N 0.398%, CC(=O)Nc1ccc2nsnc2c1 -2.33%, C[C@H](CO)N1C[C@H](C)[C@@H](CN(C)CC2CC2)OCc2cnnn2CCCC1=O -5.11%, CN(C(=O)CCc1cn(C)c2ccccc12)c1ccc(Oc2cccnc2)cc1 2.71%, CC(OC(=O)C1CC(=O)N(Cc2ccco2)C1)C(=O)Nc1ccc(F)cc1Cl (stereo not drawn) -1.03%, CCNC(=O)[C@H]1[C@H](CO)[C@H]2Cn3c(ccc(-c4ccc(F)cc4)c3=O)[C@@H]1N2C 0.752%, COc1cccc(CC(NC(C)=O)C(=O)NC2CCN(S(=O)(=O)c3ccc(NC(C)=O)cc3)CC2)c1OC (stereo not drawn) -4.43%
